Test results: the supplement of paper PMC11732987, “Enantioselective OTUD7B fragment discovery through chemoproteomics screening and high-throughput optimisation” (Communications Chemistry, 2025)
Values without a mark were called inactive.

Legend:
Test in all cases: log2 ratio of Biotin-Ahx-Ub-VS probe labelling (fragment/DMSO); higher = less target engagement (more negative = stronger competition), active = hit call of the paper (q ≤ 0.05, log2 ratio ≤ -1)
Conditions in all cases: compound concentration: 200 uM; treatment time: 3 h
USP19 = target: T1, USP19 (UniProt O94966)
T1 sequence (whole entry): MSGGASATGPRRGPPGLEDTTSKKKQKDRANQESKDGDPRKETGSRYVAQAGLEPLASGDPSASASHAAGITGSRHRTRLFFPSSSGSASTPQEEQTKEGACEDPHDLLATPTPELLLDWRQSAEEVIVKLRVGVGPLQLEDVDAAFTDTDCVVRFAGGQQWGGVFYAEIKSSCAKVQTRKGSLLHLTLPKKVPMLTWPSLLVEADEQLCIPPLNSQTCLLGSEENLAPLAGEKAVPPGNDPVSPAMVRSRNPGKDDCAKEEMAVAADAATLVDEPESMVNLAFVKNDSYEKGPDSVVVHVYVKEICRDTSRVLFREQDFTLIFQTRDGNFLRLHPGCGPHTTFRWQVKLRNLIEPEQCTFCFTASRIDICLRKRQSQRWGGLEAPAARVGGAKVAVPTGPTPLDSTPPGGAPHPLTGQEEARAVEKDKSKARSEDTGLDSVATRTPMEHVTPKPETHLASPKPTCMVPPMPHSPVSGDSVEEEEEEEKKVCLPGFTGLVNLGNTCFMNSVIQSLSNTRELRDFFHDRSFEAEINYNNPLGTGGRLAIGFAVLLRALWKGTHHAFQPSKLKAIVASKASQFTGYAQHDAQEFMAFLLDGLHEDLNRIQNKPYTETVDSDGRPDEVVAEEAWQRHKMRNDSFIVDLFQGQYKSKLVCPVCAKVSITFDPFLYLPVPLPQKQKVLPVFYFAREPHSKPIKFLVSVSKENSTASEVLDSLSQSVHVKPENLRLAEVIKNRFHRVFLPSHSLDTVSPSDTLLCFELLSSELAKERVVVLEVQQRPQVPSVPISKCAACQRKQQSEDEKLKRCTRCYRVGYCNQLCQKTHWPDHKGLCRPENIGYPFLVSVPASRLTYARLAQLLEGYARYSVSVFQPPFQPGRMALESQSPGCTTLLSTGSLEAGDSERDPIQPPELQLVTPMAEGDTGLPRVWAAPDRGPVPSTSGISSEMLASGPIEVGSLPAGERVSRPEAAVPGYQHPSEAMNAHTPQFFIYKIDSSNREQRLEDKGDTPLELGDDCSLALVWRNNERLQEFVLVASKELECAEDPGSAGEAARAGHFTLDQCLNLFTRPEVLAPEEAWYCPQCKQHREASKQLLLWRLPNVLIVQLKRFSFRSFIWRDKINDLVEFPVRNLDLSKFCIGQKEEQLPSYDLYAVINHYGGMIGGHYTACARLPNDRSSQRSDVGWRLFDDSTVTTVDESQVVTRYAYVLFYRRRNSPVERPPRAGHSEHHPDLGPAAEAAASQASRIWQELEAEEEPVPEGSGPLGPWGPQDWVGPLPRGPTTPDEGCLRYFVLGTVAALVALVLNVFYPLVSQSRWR
Method in brief: (§1)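 Each value is an average log2 ratio of fragment to vehicle, tested by unpaired t-test. The underlying Spectronaut label-free quantities were global-median-normalised, and only proteins with ≥2 unique peptides were included. Triplicate HEK293T lysate samples (495 µg) were exposed to fragment at 200 µM or vehicle for 3 h, then to Biotin-Ahx-Ub-VS at 0.5 µM final for 1 h, before NeutrAvidin enrichment of labelled DUBs, LysC and trypsin digestion, and diaPASEF LC-MS/MS.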

USP22 = target: T2, USP22 (UniProt Q9UPT9)
T2 sequence (whole entry): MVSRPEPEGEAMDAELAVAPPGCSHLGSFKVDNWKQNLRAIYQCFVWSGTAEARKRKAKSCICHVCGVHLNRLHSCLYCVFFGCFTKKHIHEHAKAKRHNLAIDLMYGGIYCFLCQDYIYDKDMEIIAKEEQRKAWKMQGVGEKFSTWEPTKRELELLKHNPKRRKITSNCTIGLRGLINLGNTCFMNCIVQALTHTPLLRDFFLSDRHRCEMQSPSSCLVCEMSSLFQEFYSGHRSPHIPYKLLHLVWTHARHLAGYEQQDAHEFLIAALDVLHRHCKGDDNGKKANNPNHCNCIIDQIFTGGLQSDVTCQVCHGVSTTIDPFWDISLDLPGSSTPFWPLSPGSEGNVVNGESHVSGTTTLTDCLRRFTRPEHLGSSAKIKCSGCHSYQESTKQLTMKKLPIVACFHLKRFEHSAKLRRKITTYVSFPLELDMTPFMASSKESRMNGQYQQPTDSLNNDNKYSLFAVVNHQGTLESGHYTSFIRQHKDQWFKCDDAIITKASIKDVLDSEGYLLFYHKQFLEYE
Method in brief: as §1

USP24 = USP24 (UniProt Q9UPU5)
Method in brief: as §1

USP25 = target: T3, USP25 (UniProt Q9UHP3)
T3 sequence (whole entry): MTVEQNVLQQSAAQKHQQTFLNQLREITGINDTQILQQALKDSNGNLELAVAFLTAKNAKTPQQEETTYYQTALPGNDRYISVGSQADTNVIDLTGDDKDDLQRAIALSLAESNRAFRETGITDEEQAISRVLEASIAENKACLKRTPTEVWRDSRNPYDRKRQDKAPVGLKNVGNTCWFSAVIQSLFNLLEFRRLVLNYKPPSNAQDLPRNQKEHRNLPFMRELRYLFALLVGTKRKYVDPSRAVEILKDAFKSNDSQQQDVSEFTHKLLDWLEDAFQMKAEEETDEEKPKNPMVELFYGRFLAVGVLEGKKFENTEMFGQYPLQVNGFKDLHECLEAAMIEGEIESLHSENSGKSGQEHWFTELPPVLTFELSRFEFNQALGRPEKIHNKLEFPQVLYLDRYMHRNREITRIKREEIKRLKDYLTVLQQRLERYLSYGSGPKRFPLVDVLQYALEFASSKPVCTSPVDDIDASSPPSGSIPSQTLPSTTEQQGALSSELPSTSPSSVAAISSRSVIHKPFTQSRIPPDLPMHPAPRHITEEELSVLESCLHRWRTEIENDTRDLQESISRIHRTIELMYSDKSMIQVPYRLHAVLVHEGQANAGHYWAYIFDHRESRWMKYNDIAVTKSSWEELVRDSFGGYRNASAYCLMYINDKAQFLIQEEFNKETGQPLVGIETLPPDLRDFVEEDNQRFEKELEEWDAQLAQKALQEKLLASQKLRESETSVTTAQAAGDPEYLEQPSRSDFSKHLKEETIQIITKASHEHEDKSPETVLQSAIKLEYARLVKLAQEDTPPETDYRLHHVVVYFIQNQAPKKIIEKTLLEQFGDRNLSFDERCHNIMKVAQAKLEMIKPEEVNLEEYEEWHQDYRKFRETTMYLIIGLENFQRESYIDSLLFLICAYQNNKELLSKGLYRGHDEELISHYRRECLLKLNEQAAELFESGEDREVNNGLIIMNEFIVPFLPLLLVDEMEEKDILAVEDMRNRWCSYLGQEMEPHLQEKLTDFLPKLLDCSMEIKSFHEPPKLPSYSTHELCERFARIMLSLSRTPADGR
Method in brief: as §1

USP28 = target: T4, USP28 (UniProt Q96RU2)
T4 sequence (whole entry): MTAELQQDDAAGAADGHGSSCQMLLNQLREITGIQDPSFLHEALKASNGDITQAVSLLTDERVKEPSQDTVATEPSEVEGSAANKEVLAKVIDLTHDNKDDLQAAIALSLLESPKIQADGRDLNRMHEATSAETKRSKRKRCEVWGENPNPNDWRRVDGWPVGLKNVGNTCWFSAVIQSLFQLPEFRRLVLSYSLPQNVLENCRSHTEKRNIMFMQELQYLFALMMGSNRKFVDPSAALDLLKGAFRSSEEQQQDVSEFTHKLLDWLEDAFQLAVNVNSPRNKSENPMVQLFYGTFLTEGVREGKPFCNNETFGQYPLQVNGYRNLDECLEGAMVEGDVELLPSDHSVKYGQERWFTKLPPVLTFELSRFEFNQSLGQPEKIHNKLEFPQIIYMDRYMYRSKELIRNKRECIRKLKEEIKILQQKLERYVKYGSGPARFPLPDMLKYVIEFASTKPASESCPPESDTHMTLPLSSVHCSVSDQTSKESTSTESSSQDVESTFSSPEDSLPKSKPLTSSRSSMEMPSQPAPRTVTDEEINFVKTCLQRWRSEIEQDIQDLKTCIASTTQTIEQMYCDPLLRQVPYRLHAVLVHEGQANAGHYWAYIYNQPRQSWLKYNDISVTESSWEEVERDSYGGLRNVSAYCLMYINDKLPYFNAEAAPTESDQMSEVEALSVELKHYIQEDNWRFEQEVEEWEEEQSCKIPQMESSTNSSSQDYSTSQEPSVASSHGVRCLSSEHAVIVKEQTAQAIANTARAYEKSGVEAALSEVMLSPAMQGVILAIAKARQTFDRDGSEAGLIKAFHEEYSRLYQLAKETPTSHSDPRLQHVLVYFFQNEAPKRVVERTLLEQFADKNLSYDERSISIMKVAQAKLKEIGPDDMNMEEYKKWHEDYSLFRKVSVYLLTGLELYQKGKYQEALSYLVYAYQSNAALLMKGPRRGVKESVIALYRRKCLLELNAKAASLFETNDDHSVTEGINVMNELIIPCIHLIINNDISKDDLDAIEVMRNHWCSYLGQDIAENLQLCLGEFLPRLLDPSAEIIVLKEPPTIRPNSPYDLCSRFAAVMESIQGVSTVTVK
Method in brief: as §1

USP24, sequence (Q9UPU5 whole entry): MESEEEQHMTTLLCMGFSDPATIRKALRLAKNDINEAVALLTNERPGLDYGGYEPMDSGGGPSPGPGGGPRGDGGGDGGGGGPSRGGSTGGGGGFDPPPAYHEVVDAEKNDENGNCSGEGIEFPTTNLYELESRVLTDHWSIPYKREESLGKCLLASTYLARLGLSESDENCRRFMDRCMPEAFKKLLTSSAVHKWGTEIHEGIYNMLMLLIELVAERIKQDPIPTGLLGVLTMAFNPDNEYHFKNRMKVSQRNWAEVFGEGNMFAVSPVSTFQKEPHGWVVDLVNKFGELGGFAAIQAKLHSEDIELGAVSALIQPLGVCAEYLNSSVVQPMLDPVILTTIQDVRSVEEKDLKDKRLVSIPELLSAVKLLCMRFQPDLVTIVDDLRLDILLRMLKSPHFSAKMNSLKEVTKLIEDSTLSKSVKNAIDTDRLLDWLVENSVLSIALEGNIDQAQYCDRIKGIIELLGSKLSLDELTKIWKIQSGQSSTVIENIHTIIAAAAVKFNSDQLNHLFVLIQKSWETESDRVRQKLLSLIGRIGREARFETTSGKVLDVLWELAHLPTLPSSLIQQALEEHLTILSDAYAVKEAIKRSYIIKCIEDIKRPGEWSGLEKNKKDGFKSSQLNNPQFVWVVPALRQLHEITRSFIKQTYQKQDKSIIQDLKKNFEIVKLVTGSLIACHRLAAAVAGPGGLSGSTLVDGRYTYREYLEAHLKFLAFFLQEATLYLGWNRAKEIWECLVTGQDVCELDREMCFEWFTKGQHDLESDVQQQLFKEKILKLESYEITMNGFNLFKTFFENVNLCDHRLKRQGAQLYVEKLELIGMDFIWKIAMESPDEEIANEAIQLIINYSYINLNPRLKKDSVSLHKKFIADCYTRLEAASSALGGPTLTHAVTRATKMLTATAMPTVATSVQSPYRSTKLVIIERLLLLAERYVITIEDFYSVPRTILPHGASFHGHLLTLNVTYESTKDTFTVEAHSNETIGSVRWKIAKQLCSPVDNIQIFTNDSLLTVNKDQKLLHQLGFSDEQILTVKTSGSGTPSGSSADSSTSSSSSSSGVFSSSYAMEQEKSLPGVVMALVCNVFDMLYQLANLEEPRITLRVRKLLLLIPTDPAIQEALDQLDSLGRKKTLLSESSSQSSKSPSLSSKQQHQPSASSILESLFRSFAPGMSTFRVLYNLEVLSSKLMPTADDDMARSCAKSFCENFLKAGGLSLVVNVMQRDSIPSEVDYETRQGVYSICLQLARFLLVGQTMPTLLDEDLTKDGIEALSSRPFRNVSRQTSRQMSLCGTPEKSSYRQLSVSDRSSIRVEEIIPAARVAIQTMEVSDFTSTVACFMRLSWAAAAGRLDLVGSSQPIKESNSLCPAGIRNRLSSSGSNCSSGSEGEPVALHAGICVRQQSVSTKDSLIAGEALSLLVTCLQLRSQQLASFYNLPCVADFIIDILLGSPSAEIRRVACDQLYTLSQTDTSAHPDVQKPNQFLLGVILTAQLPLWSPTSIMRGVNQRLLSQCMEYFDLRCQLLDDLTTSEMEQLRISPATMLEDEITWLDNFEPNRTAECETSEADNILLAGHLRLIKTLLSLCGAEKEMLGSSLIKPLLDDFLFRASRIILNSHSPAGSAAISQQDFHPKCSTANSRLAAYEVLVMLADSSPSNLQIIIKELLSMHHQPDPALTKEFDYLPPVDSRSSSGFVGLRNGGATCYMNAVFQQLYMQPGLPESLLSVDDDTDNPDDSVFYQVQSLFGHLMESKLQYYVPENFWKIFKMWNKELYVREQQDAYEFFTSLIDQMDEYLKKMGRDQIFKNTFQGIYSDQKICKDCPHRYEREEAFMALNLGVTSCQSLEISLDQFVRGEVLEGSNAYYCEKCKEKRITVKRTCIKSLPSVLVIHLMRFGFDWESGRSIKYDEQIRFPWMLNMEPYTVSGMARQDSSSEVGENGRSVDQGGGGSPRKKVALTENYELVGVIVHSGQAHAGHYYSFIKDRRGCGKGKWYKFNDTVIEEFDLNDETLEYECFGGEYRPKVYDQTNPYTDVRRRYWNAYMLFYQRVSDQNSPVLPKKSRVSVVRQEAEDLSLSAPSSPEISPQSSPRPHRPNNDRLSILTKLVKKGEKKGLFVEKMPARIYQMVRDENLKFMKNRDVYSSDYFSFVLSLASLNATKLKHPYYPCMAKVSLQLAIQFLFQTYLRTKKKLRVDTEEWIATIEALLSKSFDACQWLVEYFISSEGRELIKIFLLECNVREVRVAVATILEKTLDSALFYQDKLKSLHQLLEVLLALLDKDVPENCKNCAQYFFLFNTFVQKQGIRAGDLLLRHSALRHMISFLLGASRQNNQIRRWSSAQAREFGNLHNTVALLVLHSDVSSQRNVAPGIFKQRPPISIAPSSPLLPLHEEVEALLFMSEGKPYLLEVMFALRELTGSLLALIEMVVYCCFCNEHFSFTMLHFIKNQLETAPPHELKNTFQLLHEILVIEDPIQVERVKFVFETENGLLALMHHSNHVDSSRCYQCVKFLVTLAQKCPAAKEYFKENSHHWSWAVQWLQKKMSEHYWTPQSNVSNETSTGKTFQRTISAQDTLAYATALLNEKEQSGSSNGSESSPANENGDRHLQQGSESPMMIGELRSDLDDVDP

Compound: Cn1cc(CN(Cc2ccc(Cl)cc2)C(=O)CCl)cn1
- log2 ratio of Biotin-Ahx-Ub-VS probe labelling (USP19): -0.653
- log2 ratio of Biotin-Ahx-Ub-VS probe labelling (USP22): 0.0724
- log2 ratio of Biotin-Ahx-Ub-VS probe labelling (USP24): -1.49 (active)
- log2 ratio of Biotin-Ahx-Ub-VS probe labelling (USP25): -0.161
- log2 ratio of Biotin-Ahx-Ub-VS probe labelling (USP28): -0.648
